The source of these data is ChEMBL document CHEMBL3988442, “University of Dundee, Small-Polar-MMV Screening Library” (2021).

The target of assay [1] is T1, Aspartate--tRNA(Asp/Asn) ligase (Mycobacterium tuberculosis (strain ATCC 25618 / H37Rv)) (UniProt P9WFW3). Further: in the data most compounds retested in dose-response had high values.
T1 sequence (whole entry): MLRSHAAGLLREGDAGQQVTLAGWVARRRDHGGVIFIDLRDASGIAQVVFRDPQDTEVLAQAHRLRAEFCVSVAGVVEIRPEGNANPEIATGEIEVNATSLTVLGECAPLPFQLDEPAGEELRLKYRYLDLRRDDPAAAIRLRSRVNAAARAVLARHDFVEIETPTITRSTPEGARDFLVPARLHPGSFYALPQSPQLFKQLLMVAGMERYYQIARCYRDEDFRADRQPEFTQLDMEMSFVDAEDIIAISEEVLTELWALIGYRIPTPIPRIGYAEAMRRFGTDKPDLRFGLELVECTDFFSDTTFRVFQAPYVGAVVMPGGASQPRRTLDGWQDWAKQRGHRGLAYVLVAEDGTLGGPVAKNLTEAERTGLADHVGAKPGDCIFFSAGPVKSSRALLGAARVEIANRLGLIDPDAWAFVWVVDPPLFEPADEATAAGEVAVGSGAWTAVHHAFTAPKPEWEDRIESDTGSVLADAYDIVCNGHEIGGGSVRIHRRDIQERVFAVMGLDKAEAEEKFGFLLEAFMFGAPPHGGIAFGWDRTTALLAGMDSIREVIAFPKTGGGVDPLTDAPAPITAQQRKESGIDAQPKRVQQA
The assay is described as follows: Assay for Asp RNA synthetase-1 from Mycobacterium tuberculosis. It is filed as functional. Also noted: scale not given: direction of the effect not stated beside the values. As to conditions: 30 µM.

The target of assay [2] is Shiga toxin 2 (Escherichia coli O157:H7) (UniProt P09385+P09386). Put plainly: E. coli 0.157:H7 Shiga Toxin SOP - stx2 screening assay. The format is functional. Also noted: scale not given: direction of the effect not stated beside the values. As to conditions: 30 µM.

Turning to `CCN1CC2(CC1=O)CN(Cc1cnn(C)c1)CCN(C(=O)C(C)C)C2` (configuration not stated), the Percent Effect in assay [1] was -1.53%; in assay [2] it was -10.1%.
Regarding `CCC(NC(=O)C1CCN(S(C)(=O)=O)CC1)c1ccc(OC)c(OC)c1` (configuration not stated), the Percent Effect in assay [1] was 0%; in assay [2], -10.4%.
For `Cc1ccc(CNC(C)c2ccc3[nH]c(=O)[nH]c3c2)s1` (configuration not stated), the Percent Effect in assay [1] was 1.6%; in assay [2], -1.3%.
Consider `Cc1ccc(N2CCCC(NCc3ccncc3)C2)nn1` (configuration not stated), for which the results for the Percent Effect in assay [1] and in assay [2] were 0.131% and -14.5%, respectively.
Turning to `c1ncn(CC2CN(Cc3noc(C4CC4)n3)CCO2)n1` (configuration not stated), the Percent Effect in assay [1] was 0.367%; in assay [2], -20.8%.
Consider `CO[C@H]1CCN(Cc2cccc(C)n2)[C@@H]2CN(Cc3cccnc3)C[C@H]12`, for which the values for the Percent Effect in assay [1] and in assay [2] were -0.57% and -14.4%, respectively.
In the case of `COc1cc(C2CC(=O)Oc3cc(C)[nH]c(=O)c32)ccc1OC(F)F` (configuration not stated), the Percent Effect in assay [1] is -4.59%; in assay [2] it was -43.6%.
On to `COCc1nc(C(=O)N2CCCC2c2ccccc2C)cs1` (configuration not stated), for which the values for the Percent Effect in assay [1] and in assay [2] were -0.975% and -12.9%, respectively.
For the molecule `CS(=O)(=O)NCC1CCCN(C(=O)Nc2cccnc2N2CCCC2)C1` (configuration not stated), the values for the Percent Effect in assay [1] and in assay [2] were 6.08% and -16.6%, respectively.
As to `CCOCC1CN(S(=O)(=O)N(C)C)Cc2cnn(C)c21` (configuration not stated), the Percent Effect was -3.4% in assay [1] and 6.68% in assay [2].
As to `CCn1cnnc1CNC(=O)N1CCN(Cc2ccccc2)CC1`, the Percent Effect in assay [1] is -0.692%; in assay [2], 8.37%.
For `O=C(O)C1(Cc2ccccc2Cl)CCN(c2ncccc2F)CC1`, the Percent Effect in assay [1] was 2.22%; in assay [2] it was -10.7%.
In the case of `CCCn1nccc1C(=O)N1CCCN(CCCc2ccccc2)CC1`, the results for the Percent Effect in assay [1] and in assay [2] were -3.6% and -14.4%, respectively.
For `Cc1ncc(CNC(=O)Cc2ccc(Cl)cc2)c(C2CCCN2C)n1` (configuration not stated), the Percent Effect in assay [1] worked out at 0.551%; in assay [2], 15.8%.
Regarding `Cc1nc(CNC(=O)NCC(O)c2ccc(F)cc2F)cs1` (configuration not stated), the Percent Effect in assay [1] is -6.13%; in assay [2], -21.6%.
As to `CC(CCN1CCn2nc(CNC(=O)N(C)C)cc2C1)c1ccccc1` (configuration not stated), the Percent Effect in assay [1] was -3.2%; in assay [2], -1.92%.
As to `Cc1nnc(N2CCOC(Cn3cccn3)C2)c(C#N)c1C` (configuration not stated), the Percent Effect was found to be 3.88% in assay [1] and 19.5% in assay [2].
For the molecule `CCC(=O)NCCc1cc(N2CCN(C(C)=O)CC2)nc(C2CC2)n1`, the figures for the Percent Effect in assay [1] and in assay [2] were -0.432% and -2.36%, respectively.
For the molecule `CC(C(=O)NCc1cccc(N2CC=CC2)c1)n1cccn1` (configuration not stated), the Percent Effect was -1.41% in assay [1] and 27.1% in assay [2].
For the molecule `COc1ccc(CCN2CCC(N3CCN(C)C3=O)CC2)cc1`, the Percent Effect in assay [1] was -1.97%; in assay [2], 0.371%.
Turning to `Cn1c(Cn2cccn2)nnc1C1CCN(Cc2cccnc2N)CC1`, the Percent Effect in assay [1] is -5.74%; in assay [2], -18.3%.
Consider `COCC1Cn2nnc(-c3cnn(C)c3)c2CN1Cc1ccc(C)s1` (configuration not stated), for which the figures for the Percent Effect in assay [1] and in assay [2] were 1.73% and -7.17%, respectively.
As for `CC(C)S(=O)(=O)N1CCC(c2cc3n(n2)[C@@H](C(F)(F)F)C[C@@H](C)N3)C1` (some centres not stated), the values for the Percent Effect in assay [1] and in assay [2] were -2.54% and -27.2%, respectively.
For `Cc1ccc(C(=O)NCCCN2CCOCC2)c(Cl)c1`, the results for the Percent Effect in assay [1] and in assay [2] were 0.357% and -18.1%, respectively.
On to `CC(O)CN1CCC(CNCc2cccc(Br)c2)CC1` (configuration not stated), for which the Percent Effect was -1.97% in assay [1] and 18.9% in assay [2].
The like results for `Cc1noc(C)c1CNC(=O)N1CCN(Cc2cscn2)CC1` were, in that order, 0.233% and 1.78%.
`Cc1cc(C)n(CC2CCCN2C(=O)c2ccc(C(N)=O)cn2)n1` (configuration not stated): the Percent Effect in assay [1] is -3.07%; in assay [2], -49.3%.
For `COCC1CN(C(=O)c2ccoc2C)Cc2nccn2C1` (configuration not stated), the Percent Effect in assay [1] was 4.54%; in assay [2], -11.3%.
As to `O=C(C1CCC1)N1CCN(c2snc3ccccc23)CC1`, the Percent Effect in assay [1] came out at 2.29%; in assay [2] it was 10.4%.
The like results for `CC(C)c1nc(C(=O)N2CCOCC2CC(=O)c2ccco2)c[nH]1` (configuration not stated) were, in that order, -0.629% and -1.83%.
The matching figures for `CCN(C)S(=O)(=O)N(CC)Cc1ccc2c(c1)OCO2`: 3.49% and 12.6%.
The matching figures for `COc1nc2c(cc1C(=O)N1C[C@H](N)C[C@H]1C(=O)NC(C)C)CCC2`: -4.9% and 12.5%.
As for `CCc1noc(C(C)N2CCN(Cc3nc(C)c(C)o3)CC2)n1` (configuration not stated), the results for the Percent Effect in assay [1] and in assay [2] were -6.81% and 10.2%, respectively.
Consider `Cc1nc(CN2CCOCC3(CCN(c4cccnc4)CC3)C2)cs1`, for which the Percent Effect is 1.87% in assay [1] and -2.54% in assay [2].
Take `CC(Oc1ccccc1C(F)(F)F)C(=O)NS(=O)(=O)C(C)C` (configuration not stated): the Percent Effect was -4.49% in assay [1] and 4.69% in assay [2].
The matching figures for `O=C(NCc1ccoc1)NC1CCCN(c2ncccn2)C1` (configuration not stated): -2.64% and 15.2%.
The matching figures for `O=C(COCc1ccccc1Cl)N1CCCC(n2cccn2)C1` (configuration not stated): -1.04% and 20%.
`COc1cc(CNC(=O)C2CC(=O)N(C(C)C)C2)ccn1` (configuration not stated): the Percent Effect was -1.66% in assay [1] and -62.3% in assay [2].
The matching figures for `CCc1ncc(C(=O)N2CCOCC2c2c(C)n[nH]c2C)s1` (configuration not stated): 2.97% and 7.37%.
Regarding `Cc1cc(NC(=O)CCc2ccsc2)n(C)n1`, the Percent Effect in assay [1] is 1.87%; in assay [2], -17.7%.
The matching figures for `COc1ccc(COCC(O)CNC(=O)c2cc(C)cc(C)c2)cc1` (configuration not stated): -0.859% and -16.6%.
The like results for `CNC(=O)C1(c2cnccn2)CCCN1C(=O)c1ccccc1OC` (configuration not stated) were, in that order, -4.66% and -21.4%.
The matching figures for `Cc1nc(C(=O)N2CCc3c(nc(-c4ccncc4)[nH]c3=O)C2)cs1`: 0.783% and 13.5%.
With `Cc1cc(C)n(-c2cncc(N3CCN(C(=O)C(C)(C)C)CC3)n2)n1`, the Percent Effect in assay [1] was 0.549%; in assay [2], -19.9%.
In the case of `CC(=O)c1cn(CCC(=O)N[C@H](C(=O)O)C(C)C)c2ccccc12`, the Percent Effect in assay [1] is -1.95%; in assay [2] it was -36.7%.
On to `Cc1ccc(CN2CCCn3c(nc(Cn4cncn4)cc3=O)C2)s1`, for which the figures for the Percent Effect in assay [1] and in assay [2] were -1.14% and -10.9%, respectively.
